PubChem BioAssay
Results filed as inconclusive are left out. Activity calls are given as the source filed them.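 How the source made its calls, unless noted: active means viability at or below 27.92% in each of two runs, the all-compound median minus 4 SD; inconclusive means no clear call, values can overlap the other calls; inactive means the rest.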

Key:
[1] = Her2 expression decrease, cell viability multiplex – SKBR3 breast tumor cells, AlphaScreen, ATP viability, primary screen (AID 461;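 active means Her2 level under about 52% in both replicate screens, with viability over 70% of control, limit read from the data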;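 on Her2 level: lower value means less Her2 protein in the cells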;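 on viability: percent of carrier control wells set as 100% viability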); details: SKBR3 Her2 protein level, 18-24 h, measured here: SKBR3 viability, ATP luminescence, at 10 µM
[2] = target: Receptor tyrosine-protein kinase erbB-2 (Homo sapiens) (UniProt P04626); assay: as above; details: 18-24 h, at 10 µM, stronger effect = lower value
Sequence of Receptor tyrosine-protein kinase erbB-2 (Homo sapiens) (P04626 whole entry, looked up): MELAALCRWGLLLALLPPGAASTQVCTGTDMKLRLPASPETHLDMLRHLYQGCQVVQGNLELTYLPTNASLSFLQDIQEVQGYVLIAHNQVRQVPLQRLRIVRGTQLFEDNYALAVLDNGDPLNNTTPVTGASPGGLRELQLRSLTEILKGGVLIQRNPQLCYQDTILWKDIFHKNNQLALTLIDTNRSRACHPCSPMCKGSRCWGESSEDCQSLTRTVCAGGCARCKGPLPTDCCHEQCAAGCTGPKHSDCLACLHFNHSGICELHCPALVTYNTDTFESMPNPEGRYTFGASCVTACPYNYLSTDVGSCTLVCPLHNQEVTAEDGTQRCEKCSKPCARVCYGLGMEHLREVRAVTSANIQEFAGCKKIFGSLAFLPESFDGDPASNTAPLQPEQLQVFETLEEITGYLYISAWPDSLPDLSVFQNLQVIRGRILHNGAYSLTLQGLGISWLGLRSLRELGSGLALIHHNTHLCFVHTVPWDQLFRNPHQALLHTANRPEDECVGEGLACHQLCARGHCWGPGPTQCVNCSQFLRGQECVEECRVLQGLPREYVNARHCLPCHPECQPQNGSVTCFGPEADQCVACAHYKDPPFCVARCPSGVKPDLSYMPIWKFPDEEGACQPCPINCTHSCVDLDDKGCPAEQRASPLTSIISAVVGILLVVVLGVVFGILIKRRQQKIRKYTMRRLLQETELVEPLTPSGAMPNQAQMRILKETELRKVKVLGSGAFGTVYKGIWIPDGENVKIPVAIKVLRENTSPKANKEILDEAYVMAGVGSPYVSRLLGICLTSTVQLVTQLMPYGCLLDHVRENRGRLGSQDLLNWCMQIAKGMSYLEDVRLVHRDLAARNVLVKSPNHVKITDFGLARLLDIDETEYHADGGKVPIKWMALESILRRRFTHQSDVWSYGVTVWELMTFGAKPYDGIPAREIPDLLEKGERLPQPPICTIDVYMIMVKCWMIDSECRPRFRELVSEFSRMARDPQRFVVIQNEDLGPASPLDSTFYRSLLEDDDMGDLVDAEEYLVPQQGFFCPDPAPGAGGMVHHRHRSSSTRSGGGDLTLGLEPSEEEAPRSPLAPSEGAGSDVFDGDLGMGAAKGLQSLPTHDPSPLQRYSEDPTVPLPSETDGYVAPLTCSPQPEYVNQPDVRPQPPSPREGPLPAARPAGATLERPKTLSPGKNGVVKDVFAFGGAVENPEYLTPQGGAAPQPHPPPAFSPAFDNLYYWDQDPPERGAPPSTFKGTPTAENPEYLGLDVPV

[3] = reduced viability of SK-BR-3 breast cancer cells – cell-based, 24 h, human, pilot screen (AID 572;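 active means viability at or below 10% of carrier control in both of two separate runs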;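 further: compound exposure lasted between 18 and 24 h rather than exactly 24 h; 100% = carrier-treated control wells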); details: SK-BR-3 viability, CellTiter-Glo luminescence, at 10 µM, stronger effect = lower value
[4] = HUVEC growth inhibition – cell-based, human, primary screen (AID 575;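 active means viability at or below 30% in both replicate assays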;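 further: 100% = median of untreated cell wells with 0.1% DMSO on each plate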); details: HUVEC proliferation, CellTiter-Glo luminescence, 72 h; at 10 µM; stronger effect = lower value
[5] = H69AR cell proliferation blockers – human, duplicate replicates, primary screen (AID 580;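 active means viability at or under a set limit in both replicates, limit being median viability minus 3 SD, cut at about 48% in these data, passing the limit was not always enough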;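 further: 100% = mean luminescence of untreated wells and 0% = no signal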); details: H69AR lung tumor cells viability, ATP luminescence, 72 h; at 10 µM; stronger effect = lower value
[6] = MRP1 drug-resistance reversers in H69AR cells – cell-based, doxorubicin co-treatment, pilot screen (AID 601;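 active means viability loss from added drug above about 55%, and viability with drug at most 40%, in both replicates, limit read from the data, passing the limit was not always enough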); details: CellTiter-Glo, 72 h, at 10 µM; for differential viability (reversal): stronger effect = higher value
[7] = yeast transport mutant growth inhibition pilot in 384-well plates, post-Golgi transport modulator project (AID 636; in the data active means inhibition above about 31%); details: absorbance 615 nm, about 18 h, stronger effect = higher value
[8] = growth suppression of yeast trafficking mutant, preliminary HTS, modulators of trafficking downstream of Golgi apparatus project, 1536-format plate, OD 615 nm (AID 637; in the data active means inhibition above about 30%); details: yeast transport mutant growth, absorbance 615 nm, 18 h; stronger effect = higher value
[9] = S. cerevisiae growth inhibition in permissive medium (OD615), pilot counter-assay for S. cerevisiae lifespan shortening project, permissive growth control (AID 705;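 active means growth inhibition above 25% in both replicates, a cutoff set 3 SD above the mean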); details: OD615, 24 h, at 10 µM, stronger effect = higher value
[10] = S. cerevisiae growth inhibition in restrictive medium, OD615, pilot screen, restrictive growth control, yeast lifespan reduction project (AID 706;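 active means growth inhibition above a set limit, 3 SD over mean compound inhibition, in both replicates, cut at about 43% in these data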;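 further: modified DeaD lifespan yeast strain shifted to restrictive glucose medium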); details: OD615, 48 h, at 10 µM, stronger effect = higher value
[11] = doxorubicin toxicity protection in MRP-1 cells – H69AR cells, CellTiter-Glo, duplicate, MRP-1 activator project, pilot screen (AID 807;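 active means viability increase at or above a cutoff of the median across tested compounds plus 3 SD, cut at about 8.5% in these data, passing the limit was not always enough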;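 further: compound pretreatment 18-22 h then 72 h combined with doxorubicin; 0% = doxorubicin alone and 100% = vehicle without doxorubicin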); details: H69AR viability with doxorubicin, CellTiter-Glo luminescence; at 10 µM; stronger effect = higher value
[12] = viability of HCT116 without oncogenic beta-catenin – human colon tumor cells, pilot screen (AID 823;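 active means cell viability at or below a set limit in both duplicate runs, the limit being the all-compound median minus 4 SD, cut at about 23% in these data, passing the limit was not always enough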;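 further: 0% = wells killed by 20 µM Hyamine and 100% = untreated DMSO cell wells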); details: HCT116 beta-catenin knockout viability, CellTiter-Glo, 60 h; at 10 µM; stronger effect = lower value
[13] = viability of PTEN-null HCT116 cells – cell-based, HCT116 clonal line, CellTiter-Glo, pilot screen (AID 824); details: HCT116 PTEN-deleted viability, 60 h, at 10 µM, stronger effect = lower value;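 further: 0% = 20 µM Hyamine control and 100% = vehicle cell control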
[14] = RAM pathway blockade in budding yeast – dse1pr::URA3 reporter, 5-FOA selection, pilot screen (AID 869;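 active means inhibition over a set limit, the all-compound mean plus 3 SD, in both replicate runs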;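 further: 0% = DMSO wells with no growth and 100% = 10 µM 1-NA-PP1 with full growth; RAM network block rescues cells from 5-FOA so hits raise OD615 growth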); details: S. cerevisiae dse1pr::URA3 5-FOA growth, OD615, 2 d; at 10 µM; stronger effect = higher value; strain carries analog-sensitive mutant Cbk1 kinase
[15] = RAM signaling pathway blockade in yeast – S. cerevisiae, Pdr1DBD-CYC8 efflux-inhibited sensitized strain, primary screen (AID 1298;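 active means RAM network inhibition above 8.4% in each of two replicates, 3 SD over the compound average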;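 further: 0% = DMSO untreated cells without growth and 100% = 10 µM 1-NA-PP1 full growth; higher means more yeast growth rescued from 5-FOA killing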); details: S. cerevisiae cbk1-as DSE1-URA3 strain, 5-FOA growth OD615, 2 d; at 50 µM; stronger effect = higher value
[16] = H69AR cells + 2 uM doxorubicin, measured here: viability with 2 uM doxorubicin, stronger effect = lower value
[17] = H69AR cells, compound alone cytotoxicity

Row | SMILES | viability [1] [%] | Her2 level [2] | viability [3] | viability [4] | viability [5] | differential viability (reversal) ([6]; H69AR cells + 2 uM doxorubicin) | viability [6, 16] [%] | viability [6, 17] [%] | inhibition [7] | inhibition [8] | growth inhibition [9] | growth inhibition [10] | viability increase [11] | viability [12] | viability [13] | inhibition [14] | RAM network inhibition [15]
1 | CC(=NCC1CCNCC1)C1=C(O)CC(C)(C)CC1=O | 79 | 95.5% (inactive) | 79% (inactive) | 107% (inactive) | 106% (inactive) | 13.4% (inactive) | 92.4 | 106 | -4.73% (inactive) | 2.3% (inactive) | 10% (inactive) | 5.17% (inactive) | -2.21% (inactive) | 91.2% (inactive) | 97.3% (inactive) | 0.485% (inactive) | -1.02% (inactive)
2 | CCOC(=O)CCc1c(C)nc2cc(-c3ccc(F)cc3)[nH]n2c1=O | 97 | 99% (inactive) | 97% (inactive) | 97.6% (inactive) | 101% (inactive) | 8.37% (inactive) | 92.2 | 101 | -5.45% (inactive) | -7.33% (inactive) | -13.1% (inactive) | -4.2% (inactive) | -1.53% (inactive) | 95.8% (inactive) | 95.1% (inactive) | 1.8% (inactive) | 1.51% (inactive)
3 | COc1ccc(C2CC(=O)C(C=NCCCN3CCOCC3)=C(O)C2)cc1 (stereo not drawn) | 84.5 | 82.5% (inactive) | 84.5% (inactive) | 102% (inactive) | 99.3% (inactive) | 12.8% (inactive) | 86.5 | 99.3 | -1.15% (inactive) | -1.33% (inactive) | -0.615% (inactive) | 1.58% (inactive) | 0.71% (inactive) | 103% (inactive) | 101% (inactive) | 2.07% (inactive) | 3.01% (inactive)
4 | COc1ccc(NC(=O)C2CCCCN2S(=O)(=O)c2ccc(F)cc2)cc1 (stereo not drawn) | 91 | 93% (inactive) | 91% (inactive) | 91.4% (inactive) | 89.2% (inactive) | -12.1% (inactive) | 101 | 89.2 | -7.47% (inactive) | 1% (inactive) | -18.5% (inactive) | -18.4% (inactive) | -1.3% (inactive) | 83.5% (inactive) | 88% (inactive) | 1.19% (inactive) | 5.45% (inactive)
5 | CC1=C(C(=O)Nc2cccnc2)C(c2ccc(C(C)C)cc2)n2ncnc2N1 (stereo not drawn) | 89.5 | 105% (inactive) | 89.5% (inactive) | 103% (inactive) | 97.8% (inactive) | 26.7% (inactive) | 71.1 | 97.8 | -2.13% (inactive) | -2.83% (inactive) | -9.26% (inactive) | -12.1% (inactive) | -3.03% (inactive) | 96.6% (inactive) | 102% (inactive) | 0.44% (inactive) | 1.4% (inactive)
6 | O=C(Nc1ccc2c(c1)OCCO2)c1cnc2n(c1=O)CCS2 | 85.5 | 80.5% (inactive) | 85.5% (inactive) | 105% (inactive) | 79.4% (inactive) | 0.765% (inactive) | 78.7 | 79.4 | 0.93% (inactive) | -2.95% (inactive) | -17.9% (inactive) | 2.96% (inactive) | 3.01% (inactive) | 106% (inactive) | 104% (inactive) | 1.6% (inactive) | 4.19% (inactive)
7 | COc1ccc(-c2nc(CS(=O)CC(=O)NCc3ccccn3)c(C)o2)cc1 (stereo not drawn) | 103 | 92.5% (inactive) | 103% (inactive) | 92.9% (inactive) | 92.9% (inactive) | 8.14% (inactive) | 84.8 | 92.9 | -3.47% (inactive) | -2.46% (inactive) | -3.15% (inactive) | 18% (inactive) | -1.58% (inactive) | 95.9% (inactive) | 98.5% (inactive) | 1.57% (inactive) | 5.75% (inactive)
8 | O=C(Nc1ccccc1)c1cnc2n(c1=O)CCS2 | 92.5 | 88% (inactive) | 92.5% (inactive) | 101% (inactive) | 91.1% (inactive) | -2.48% (inactive) | 93.5 | 91.1 | -4.8% (inactive) | -0.49% (inactive) | -8.84% (inactive) | 5.01% (inactive) | -0.69% (inactive) | 104% (inactive) | 97.2% (inactive) | 1.94% (inactive) | 2.15% (inactive)
9 | COCCNC(=O)CN(C)S(=O)(=O)c1ccc(Br)cc1 | 113 | 98% (inactive) | 113% (inactive) | 97.5% (inactive) | 104% (inactive) | 5.54% (inactive) | 98.2 | 104 | -6.27% (inactive) | -3.23% (inactive) | -11.6% (inactive) | -5.76% (inactive) | -2.09% (inactive) | 98.7% (inactive) | 98.4% (inactive) | 0.87% (inactive) | 3.01% (inactive)
10 | COC(=O)C(C)Sc1nnc2n(-c3cccc(C)c3)c(=O)c3c4c(sc3n12)CCCC4 (stereo not drawn) | 87.5 | 112% (inactive) | 87.5% (inactive) | 86.8% (inactive) | 83.1% (inactive) | 64.7% (active) | 18.4 | 83.1 | 2.53% (inactive) | 2% (inactive) | -9.47% (inactive) | 16.4% (inactive) | -1.93% (inactive) | 89.5% (inactive) | 85.5% (inactive) | 0.06% (inactive) | 1.84% (inactive)
11 | COc1ccc(Cl)cc1S(=O)(=O)N1CCN(c2ccc(F)cc2)CC1 | 80 | 82% (inactive) | 80% (inactive) | 90.1% (inactive) | 75.8% (inactive) | -11.6% (inactive) | 87.4 | 75.8 | 4.23% (inactive) | 12.7% (inactive) | -13% (inactive) | -15.5% (inactive) | -2.08% (inactive) | 82.4% (inactive) | 89.7% (inactive) | -0.355% (inactive) | 1.85% (inactive)
12 | CCN(CC)CCN1C(=O)c2oc3ccc(F)cc3c(=O)c2C1c1ccncc1 (stereo not drawn) | 89.5 | 96.5% (inactive) | 89.5% (inactive) | 95.6% (inactive) | 87.5% (inactive) | 4.02% (inactive) | 83.5 | 87.5 | -3.2% (inactive) | -8.67% (inactive) | -0.15% (inactive) | -0.92% (inactive) | 0.69% (inactive) | 96.4% (inactive) | 95.9% (inactive) | 0.78% (inactive) | 2.14% (inactive)
13 | CCOC(=O)N1CCN(C(=O)COc2ccc(S(=O)(=O)NC(C)C)cc2)CC1 | 96 | 105% (inactive) | 96% (inactive) | 106% (inactive) | 90.3% (inactive) | 0.365% (inactive) | 90 | 90.3 | -5.07% (inactive) | 2.33% (inactive) | -17.6% (inactive) | -20.2% (inactive) | -0.64% (inactive) | 96.2% (inactive) | 93% (inactive) | 1.71% (inactive) | 7.54% (inactive)
14 | CCS(=O)(=O)c1nc2ccccc2n1Cc1ccccc1Cl | 101 | 93% (inactive) | 101% (inactive) | 109% (inactive) | 74.1% (inactive) | -9.51% (inactive) | 83.6 | 74.1 | -0.27% (inactive) | 5.33% (inactive) | -25.4% (inactive) | -20.7% (inactive) | -4.6% (inactive) | 71% (inactive) | 61.5% (inactive) | -0.515% (inactive) | 5.91% (inactive)
15 | Cc1sc2nc(SCC(=O)NCCO)n(C)c(=O)c2c1C | 91 | 108% (inactive) | 91% (inactive) | 104% (inactive) | 88% (inactive) | -6.7% (inactive) | 94.7 | 88 | 0.77% (inactive) | -8.33% (inactive) | -9.24% (inactive) | -20.8% (inactive) | -1.81% (inactive) | 105% (inactive) | 94.6% (inactive) | 3.88% (inactive) | 2.59% (inactive)
16 | CCOC(=O)c1csc(NC(=O)C2CCCCC2)n1 | 81 | 90% (inactive) | 81% (inactive) | 95% (inactive) | 96.5% (inactive) | 26.3% (inactive) | 70.2 | 96.5 | -1.47% (inactive) | 0.83% (inactive) | -5.67% (inactive) | 7.35% (inactive) | 2.52% (inactive) | 91.4% (inactive) | 94.6% (inactive) | 0.89% (inactive) | 0.47% (inactive)
17 | CCOc1ccccc1C(=O)Nc1nnc(CC)s1 | 94.5 | 84% (inactive) | 94.5% (inactive) | 114% (inactive) | 97% (inactive) | 8.28% (inactive) | 88.7 | 97 | -1.73% (inactive) | 3% (inactive) | -0.29% (inactive) | 12.6% (inactive) | -2.43% (inactive) | 96.3% (inactive) | 98.3% (inactive) | 0.31% (inactive) | 1.61% (inactive)
18 | Cc1nnc(SCC(=O)Nc2ccc3c4c(cccc24)CC3)n1C | 102 | 79% (inactive) | 102% (inactive) | 93.2% (inactive) | 86.9% (inactive) | 0.115% (inactive) | 86.8 | 86.9 | -6.08% (inactive) | -3.83% (inactive) | -0.36% (inactive) | -5.08% (inactive) | -4.3% (inactive) | 92.9% (inactive) | 89.8% (inactive) | 3.25% (inactive) | 3.77% (inactive)
19 | COc1ccccc1NC(=O)CSc1nnc(Cc2cccn2C)n1-c1ccc(F)cc1 | 96.5 | 86% (inactive) | 96.5% (inactive) | 95.4% (inactive) | 71.8% (inactive) | -13.1% (inactive) | 84.9 | 71.8 | -4.8% (inactive) | -2.67% (inactive) | -3.11% (inactive) | 10.8% (inactive) | -4.45% (inactive) | 86.7% (inactive) | 86.8% (inactive) | 2.05% (inactive) | 2.25% (inactive)
